Experimental data: PubChem BioAssay AID743441 (Broad Institute, 2014)
Measured potencies and affinities stand elsewhere. Calls of active or inactive are those of the source.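 Rule for the calls: active = cell toxicity seen as a signal drop, with half-maximal potency at most twice the top valid dose; inconclusive = flat curve with a partial drop, or a poor fit; inactive = the rest, including rises in signal.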

Assay: ATP-based viability loss in HEK293T cells – cell-based, CellTiter-Glo luminescence, cherry-picked samples, set 4, cytotoxicity control, dose response (AID 743441)
Details: 72 h; series mostly up to 26 µM; activity change, negative = cytotoxicity: at the top concentration

Compound	activity change, negative = cytotoxicity
Cc1noc(C)c1NC(=O)Nc1ccc2c(c1)C(=O)N([C@H](C)CO)C[C@@H](C)[C@@H](CN(C)C(=O)Nc1ccc3c(c1)OCO3)OCCCC[C@@H](C)O2	8.97 unspecified (inactive)
Cc1[nH]c(=S)sc1Cc1ccc(Cl)c(Cl)c1	0.291 unspecified (inactive)
COc1cccc(C(=O)Nc2cc(C)nn2-c2ccccc2)c1OC	14.1 unspecified (inactive)
CCOC(=O)c1c(NC(=O)Cc2cccs2)sc(C)c1C	21 unspecified (inactive)
COc1ccc2[nH]c3c(=O)n(CCCCC(=O)NCCC(C)C)c(=S)[nH]c3c2c1	7.22 unspecified (inactive)
COc1ccc(Nc2oc(-c3ccco3)nc2S(=O)(=O)c2ccc(F)cc2)cc1	-2.57 unspecified (inactive)
CC(CNc1ccc(Cl)cc1)(CNc1ccc(Cl)cc1)[N+](=O)[O-]	6.79 unspecified (inactive)
Cc1ccc(S(=O)(=O)N2CC[C@H]3[C@H](CO)Nc4ccc(Br)cc4[C@H]32)cc1	23.6 unspecified (inactive)
C[C@@H]1CCCCO[C@H](CN(C)C(=O)CCCN(C)C)[C@H](C)CN([C@@H](C)CO)C(=O)c2cc(NC(=O)Nc3cccc4ccccc34)ccc2O1	23.1 unspecified (inactive)
O=C(O)c1cc([N+](=O)[O-])ccc1NCc1ccccc1	13.4 unspecified (inactive)
COC(=O)c1c(NC(=O)CCC(=O)O)sc(Cc2ccccc2)c1C	9.22 unspecified (inactive)
Cc1ccc(C)c(NC(=O)CSc2nc3nc(-c4cccs4)cc(C(F)(F)F)c3c(=O)[nH]2)c1	18.9 unspecified (inactive)
CC1(Cc2ccccc2C#N)C(=O)Nc2cc(-c3ccccc3Cl)ccc21 (stereo not drawn)	-13.1 unspecified (inactive)
C[C@@H]1CCCCO[C@H](CN(C)CC2CC2)[C@H](C)CN([C@@H](C)CO)C(=O)c2cc(NC(=O)Nc3cccc4ccccc34)ccc2O1	12.6 unspecified (inactive)
Cc1cc(C)c(C#N)c(N2CCN(c3ccccc3)CC2)n1	-9.92 unspecified (inactive)
CSc1nc(N)nc(SC2C=CCCC2)c1C#N (stereo not drawn)	2.53 unspecified (inactive)
COc1ccc(NC(=O)c2ccc(-c3ccc([N+](=O)[O-])cc3)o2)cc1	8.52 unspecified (inactive)
CC[C@H]1OC(=O)[C@H](C)[C@@H](O[C@H]2C[C@@](C)(OC)[C@@H](O)[C@H](C)O2)[C@H](C)[C@@H](O[C@@H]2O[C@H](C)C[C@H](N(C)C)[C@H]2O)[C@](C)(O)C[C@@H](C)[C@@H]2N[C@@H](COCCOC)O[C@H]([C@H]2C)[C@]1(C)O	8.74 unspecified (inactive)
